# About 5,700 (2.6%) of roughly 220,000 compounds were called active. Another 18% or so got no clear call; they are omitted. The sample as a whole holds a higher share of actives than the screen did. Unmarked numbers belong to inactive results. The call rests on the fitted dose curve; in most records, active means well fitted inhibition curve with a large enough effect; inconclusive means small, poorly fitted or top-dose-only effect; inactive means no such curve, though single readings can be large or run the other way.
# Biological target: Lysine-specific demethylase 5B (Homo sapiens) (UniProt Q9UGL1)
# Test: Primary screen for KDM5B Histone Demethylases FDH-coupled qHTS; further: nearly all actives have a fitted effect of over 70% in size; on activity change, negative = inhibition: 0% is about no effect
# Details: FDH-coupled NADH fluorescence (FDH is formaldehyde dehydrogenase); series mostly up to 57.7 µM; activity change, negative = inhibition: at the top concentration
# Procedure, shortened: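 Inhibition is measured as reduced NADH fluorescence generation from FDH coupling to formaldehyde release. Truncated KDM5BΔAP at 200 nM final acts on H3K4me3 peptide (12.5 µM in substrate mix) in pH 7.5 HEPES buffer with Tween-20, 30 min, room temperature.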
# Potency means the concentration at half of the fitted maximal effect.
# Chain of Lysine-specific demethylase 5B (Homo sapiens) (Q9UGL1 whole entry, looked up): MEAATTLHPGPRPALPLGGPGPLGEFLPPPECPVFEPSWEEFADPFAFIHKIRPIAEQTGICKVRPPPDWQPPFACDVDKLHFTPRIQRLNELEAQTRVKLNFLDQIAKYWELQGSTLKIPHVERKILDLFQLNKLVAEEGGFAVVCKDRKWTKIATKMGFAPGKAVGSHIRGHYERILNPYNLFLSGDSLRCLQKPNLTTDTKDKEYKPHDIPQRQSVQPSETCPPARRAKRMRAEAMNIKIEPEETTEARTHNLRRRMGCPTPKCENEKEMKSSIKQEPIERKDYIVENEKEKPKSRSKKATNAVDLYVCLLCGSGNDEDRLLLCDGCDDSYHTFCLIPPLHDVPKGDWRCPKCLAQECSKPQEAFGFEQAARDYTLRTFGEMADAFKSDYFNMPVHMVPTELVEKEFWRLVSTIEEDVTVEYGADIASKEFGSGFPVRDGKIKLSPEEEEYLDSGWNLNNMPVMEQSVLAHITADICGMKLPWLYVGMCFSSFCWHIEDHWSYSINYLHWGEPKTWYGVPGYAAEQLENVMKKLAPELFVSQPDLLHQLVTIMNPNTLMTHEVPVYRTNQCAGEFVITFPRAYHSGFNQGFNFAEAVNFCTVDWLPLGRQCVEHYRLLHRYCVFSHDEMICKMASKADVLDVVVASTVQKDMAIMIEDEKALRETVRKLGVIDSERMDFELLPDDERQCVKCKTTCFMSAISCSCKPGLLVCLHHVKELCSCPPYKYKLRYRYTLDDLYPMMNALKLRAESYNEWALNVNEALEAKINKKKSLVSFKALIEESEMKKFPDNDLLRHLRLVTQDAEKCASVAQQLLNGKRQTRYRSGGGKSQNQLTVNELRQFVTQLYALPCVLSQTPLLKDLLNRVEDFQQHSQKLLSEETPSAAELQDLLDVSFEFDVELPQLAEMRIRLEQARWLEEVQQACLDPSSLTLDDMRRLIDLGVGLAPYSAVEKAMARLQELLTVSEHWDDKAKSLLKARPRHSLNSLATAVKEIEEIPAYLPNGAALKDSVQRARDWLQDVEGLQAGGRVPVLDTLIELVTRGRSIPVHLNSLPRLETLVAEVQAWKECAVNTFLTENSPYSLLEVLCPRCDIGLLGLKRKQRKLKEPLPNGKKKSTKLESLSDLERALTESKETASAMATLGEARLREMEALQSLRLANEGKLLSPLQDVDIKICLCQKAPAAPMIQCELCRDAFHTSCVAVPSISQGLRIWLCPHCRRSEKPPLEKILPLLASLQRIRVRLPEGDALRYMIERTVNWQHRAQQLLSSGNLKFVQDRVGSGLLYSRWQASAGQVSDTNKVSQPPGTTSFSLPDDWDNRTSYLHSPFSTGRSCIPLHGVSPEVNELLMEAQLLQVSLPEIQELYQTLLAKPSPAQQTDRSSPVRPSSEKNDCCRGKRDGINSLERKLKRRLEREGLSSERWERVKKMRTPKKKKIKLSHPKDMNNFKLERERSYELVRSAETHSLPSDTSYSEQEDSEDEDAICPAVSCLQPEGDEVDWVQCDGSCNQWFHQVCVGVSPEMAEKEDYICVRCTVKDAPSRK
SMILES,"activity change, negative = inhibition",Potency
N#CCCC(C#N)Cn1nc(-c2ccccc2)c2ccccc2c1=O (stereo not given),4.44%,
O=C(Nc1cccc(Cl)c1)N1CCN(c2cc(=O)n3nc(-c4ccco4)sc3n2)CC1,15.2%,
O=C(NCCc1ccc(Cl)cc1)c1ccc2nccn2c1,,112 µM (active)
Cc1ccc(-c2ccc3nnc(CNC(=O)c4ccncc4)n3n2)cc1C,,28.2 µM (active)
CCOc1ccc(NC(=O)CN(C)C(=O)Cn2c(=O)cnc3ccccc32)cc1OCC,29.3%,
CCCc1nnc2sc(-c3ccc4c(c3)OCCO4)nn12,109%,
N#Cc1cc2c(nc1N1CCN(C3CCCC3)C(CCO)C1)CCCC2 (stereo not given),,28.2 µM (active)
CC(CNC(=O)c1cc2ccccc2[nH]1)c1ccccc1 (stereo not given),11.8%,
O=C(c1ccc(-c2ccc(N3CCCCC3)nc2)cc1)N1CCOCC1,,28.2 µM (active)
COC(=O)[C@H](Cc1ccc(OC)cc1)NC(=O)[C@@H]1CN(C(=O)c2cccc(F)c2)CCN1C(=O)c1cccc(F)c1,26.6%,
O=C(c1ccc2cc[nH]c2c1)N1CCC2(CC1)N=C(c1ccc(Cl)cc1)NO2,,28.2 µM (active)
O=C(NCCc1c[nH]c2ccc(Cl)cc12)c1ccccc1,-16.9%,
Cc1ccc(-c2nc(C(=O)N(C)Cc3ccccc3)no2)cc1,-21.9%,
c1ccc2c(c1)CCN2C1CN(Cc2cccc3ccccc23)C1,,100 µM (active)
N[C@@H]1CC[C@H](C(=O)N2CCN(CCCOc3ccc(F)cc3)CC2)C1,-4.43%,
O=C(c1ccoc1)N1CCC(Oc2ncccc2C(=O)N2CCOCC2)C1 (stereo not given),-12.4%,
CC1CCN(C(=O)C[C@@H]2c3nc(NC(=O)c4ccnc(Cl)c4)sc3C[C@@H]3[C@](C)(CO)[C@H](O)CC[C@]32C)CC1,2.05%,
O=C(N/N=C/c1ccccc1Cl)c1ccc(Cl)s1,-3.13%,
CCN1CCN(C(=O)Cn2nc(C)c3sc(-c4ccccc4)nc3c2=O)CC1,,22.4 µM (active)
CCN(CC)Cc1ccc(CNC(=O)C2CCN(c3nc4ccccc4o3)CC2)cc1,-10.5%,
CC(=O)N1CCN(c2cc(-c3noc([C@@H]4CCCN4Cc4ccccc4)n3)ccn2)CC1,,35.5 µM (active)
COC(=O)[C@@H]1CN(C(=O)c2cccnc2)CCN1C(C)=O,-12% [at 115 µM],
Cc1ccc2[nH]c(=O)c(COC(=O)c3ccccn3)cc2c1,-7.73%,
CC(C)(C)C(=O)NCCCC(=O)NCc1cccnc1,-10.7%,
CCOc1cc(C)c(Cl)cc1S(=O)(=O)N1CCCCC1C (stereo not given),-1.68%,

SMILES,"activity change, negative = inhibition",Potency
Cc1cccc(-n2nc(-c3c(C)nc4scc(CC(=O)NCc5ccco5)n4c3=O)cc2C)c1C,,31.6 µM (active)
CCCCc1nc(SCC(=O)Nc2nnc(C(C)C)s2)n[nH]1,-21.5%,
O=C(Nc1ccc(N2CCOCC2)c(Cl)c1)c1ccc2c3c(cccc13)CC2,-3.1%,
N#Cc1cc2c(nc1SCC(=O)NCCc1ccccc1)CCCC2,0.324%,
COCCOc1ncccc1-c1noc([C@@H]2CCCN2CC(C)(C)C)n1,-25.1% [at 86.2 µM],
O=C(NCc1cccnc1)c1nc(-c2ccc(Cl)nc2)c2cnccn12,,63.1 µM (active)
O=C(O)CC/C(=C/c1cccc(Oc2ccc(Cl)cc2)c1)c1nc2ccccc2s1,344%,
Cc1ccc(-c2ccc3nnc(CNC(=O)c4cccnc4)n3n2)cc1C,,31.6 µM (active)
CNc1ccc(OC2CCN(C(=O)NCCc3ccccc3)CC2)nc1,,28.2 µM (active)
COC(=O)c1ccc(COC(=O)c2ccc(N3CCOCC3)nc2)cc1,14.6%,
COc1ccc(Oc2c(C)oc3cc(OCC(=O)NCc4ccccc4)ccc3c2=O)cc1,-5.87%,
Cc1nc(CCNS(=O)(=O)c2cccnc2)no1,-10.3%,
CC(C)(C)C(=O)NCCCC(=O)NCCc1cccs1,27.1%,
O=C(c1cnccn1)N1CC2CC(C1)[C@H]1CCCC(=O)N1C2 (stereo not given in full),23.3%,
Cc1nc2c(c(NC3CC3)n1)CCN(C(=O)CCc1cccnc1)CC2,17.5%,
CC(C)NC(=O)CN(C)CC(O)COc1ccc(Cl)cc1 (stereo not given),-11.6%,
O=C(CSc1nc(-c2ccc(F)cc2)cc(C(F)(F)F)n1)NC1CCCC1,7.5%,
CCCCn1nc(C(=O)NC(CC)CC)c2ccccc2c1=O,13.2%,
Cc1ccc(S(=O)(=O)N2CCN(C)CC2)cc1C(=O)NC1CCCCC1,23.1%,
COc1ccc2[nH]c(C(=O)N3C[C@@H](Oc4ccccc4)C[C@H]3C(=O)N3CCCC3)cc2c1,-929%,
O=C(CNc1nc(Cl)nc2nc[nH]c12)NC1CC1,-1.28%,
CCOc1cccc(CC(=O)N2CCc3c([nH]c4ccccc34)C2c2ccc(F)cc2)c1OCC (stereo not given),-19.1%,
COc1ccc(N2CC(c3noc(-c4cc(OC)c(OC)c(OC)c4)n3)CC2=O)cc1 (stereo not given),-26.1%,
CN(c1ccccc1)c1cc(=O)c2ccnc(-c3ccc(CO)cc3)c2o1,-32.9% [at 86.2 µM],
Cc1nc2scc(CC(=O)NC(C)C)n2c(=O)c1-c1cc(C)n(-c2cccc(Cl)c2)n1,,28.2 µM (active)

SMILES,"activity change, negative = inhibition",Potency
COc1cccc(CN2CCOC3CCN(C(=O)c4cccnc4)CC3C2=O)c1 (stereo not given),-15.9% [at 86.2 µM],
O=C(O)Cc1ccc(NC(=O)Nc2cccc3ccccc23)cc1,19.1%,
Cn1ncc(Br)c1C(=O)NC1CCCC1,2.23%,
Cc1nnc(-c2cc(-c3ccccc3)ccn2)n1CCc1ccccc1,8.26% [at 86.2 µM],
O=C(c1cccc(Br)c1)N1CCN(C2=NS(=O)(=O)c3ccccc32)CC1,13%,
O=C(NC1CCCCC1)c1ccc(Cn2c(SCc3ccccc3)nc3cccnc32)cc1,-21.5%,
COc1ccc(C(=O)N[C@H]2C[C@@H](c3nc(-c4ccc(OC)cc4)no3)N(C)C2)cc1,-9.77% [at 86.2 µM],
COc1ccc(-c2nc(C3CC(=O)N(c4ccc(F)c(Cl)c4)C3)no2)cc1OC (stereo not given),,31.6 µM (active)
CCN1CCC(N(Cc2cccs2)C(=O)Nc2cc(Cl)ccc2C(=O)OC)CC1,-26.5%,
O=C(Nc1ccccc1C(F)(F)F)N1CCC(N2CCN(Cc3ccccn3)C(=O)C2=O)CC1,19.7%,
Cc1nc2sc3c(c2c2nc(-c4ccc(O)cc4)nn12)CC(C)(C)OC3,-15.1%,
O=c1ncn(Cc2ccccc2)c2ccc(-c3ccoc3)nc12,,39.8 µM (active)
Cn1c(COc2ccccc2Cl)nnc1SCCn1cccn1,21%,
CCOC(=O)c1oc2cc(OC(C)=O)ccc2c(=O)c1-c1ccc(OC)cc1,-2.04%,
CN1C[C@@H](NC(=O)c2ccccc2)C[C@H]1c1nc(-c2ccccc2)no1,-15.2% [at 86.2 µM],
CN(C)C[C@@H]1CN(Cc2ccccn2)C[C@H]1NC(=O)c1ccc2cc[nH]c2c1,,28.2 µM (active)
COc1cccc(CC(=O)NCCc2noc(-c3cccnc3)n2)c1,12.9%,
CCCN1C(=O)Cc2cc(C(=O)NC3CC3)ccc21,9.76%,
CC(C)C(=O)Nc1ccc2oc(-c3cccc(Cl)c3)nc2c1,-19.6%,
Cc1cn2nc(C(=O)Nc3cccc(F)c3)cc2c(N(C)Cc2ccccc2)n1,-6350%,
COC(=O)c1ccc(COc2c(Cl)cccc2Cl)cc1,16.2%,
COC(=O)CN(CC(=O)NC(N)=O)Cc1ccccc1,10.4%,
COc1ccc(C(=O)N2CCCC3(C2)C(=NC2CCCC2)NC(=O)N3c2cc(F)cc(F)c2)cc1 (stereo not given),4.12% [at 115 µM],
O=Cc1cccc(-c2cc(F)cc(F)c2)c1,16.8% [at 230 µM],
COC(=O)c1cccc(NC(=O)N2CCc3c(nc4cc(-c5ccccc5)[nH]n4c3=O)C2)c1,,11.2 µM (active)

SMILES,"activity change, negative = inhibition",Potency
COc1cccc(NC(=O)O[C@@H]2CO[C@H]3[C@@H]2OC[C@@H]3Nc2nccc(-c3cccs3)n2)c1,,15.8 µM (active)
CCC(Sc1nc2ncccc2[nH]1)C(=O)Nc1ccc(C)c(Cl)c1 (stereo not given),0.346%,
Oc1c(C=Nc2ccc(F)c(Cl)c2)ccc2ccccc12,11.3%,
CC1=NS(=O)(=O)N(Cc2ccccc2)C=C1C(=O)OCc1noc(C)n1,2.43%,
O=C(c1ccc2cc[nH]c2n1)N1CCOCC1,,126 µM (active)
CCc1cc(=O)oc2c(C)c(OCC(=O)NCCN3CCOCC3)ccc12,101%,
Cn1c(=O)c2c(ncn2CCC(=O)Nc2ccc(F)cc2F)n(C)c1=O,19.5%,
C=CCNC(=O)C1N(C(C)C)C(=O)C12CCCCC2 (stereo not given),-10.2%,
COc1cccc(CN2Cc3nc(-c4cc(F)cc(F)c4)ccc3OCC2=O)c1,-26.2% [at 86.2 µM],
Cc1cccc(NC(CNS(=O)(=O)c2ccccc2)c2ccccc2)c1 (stereo not given),-32.1%,
O=C(COC(=O)Cc1ccc(Cl)c(Cl)c1)NCc1ccc(F)cc1,5.54%,
O=C(NCCc1ccc(Cl)cc1)c1ccc2nc(CCc3ccccc3)oc2c1,-15%,
CN(Cc1ccc(F)cc1)C(=O)NCc1ccccn1,21.6%,
Cc1c(C)n2c3c(=O)[nH]c(=O)n(C)c3nc2n1CCN1CCN(Cc2ccc(F)cc2)CC1,16.1%,
COc1ccc(CCC(=O)N2C[C@@H](Oc3ccccc3)C[C@H]2C(=O)N2CCOCC2)cc1,9.49%,
CN(C)C(=O)c1ccc(OCc2coc(-c3cccc(F)c3)n2)cc1,-16.6%,
Fc1ccc(-c2cc(NC3CCCC3)nc3[nH]ccc23)nc1,,31.6 µM (active)
COC[C@]1(O)CCN(C(=O)c2ccccc2C(F)(F)F)CC1(C)C,13.1%,
Cc1cccc(N2C(=O)c3ccc(C(=O)Nc4cccc(C(=O)O)c4)cc3C2=O)c1,24.9%,
O=c1cc(-c2cccnc2)oc2c(-c3ccccc3O)nccc12,-14.1% [at 86.2 µM],
N#Cc1c(N)n[nH]c1CCCNc1nc(-c2ccncc2)nc2ccccc12,-4.51%,
O=S(=O)(CCSc1nnc(-c2ccccc2)o1)c1ccc(Br)cc1,3.11%,
Cc1nn(C)c2nc(OC(C)C(=O)Nc3ccccc3F)cc(-c3ccccc3)c12 (stereo not given),-20.6%,
Cn1cc(C#N)cc1-c1nc(COc2ccccc2)nn1CC(F)(F)F,-14.2%,
COc1ccc(-c2[nH]nc3ncc(-c4ccccc4)nc23)c(C)c1,-17.3% [at 86.2 µM],
